According to a collection of fitness landscapes (doi:10.1126/science.1257360):
Over roughly 140,000 sequences, “enrichment ratio after two sorts for PhoP signalling” has its median near 0; the highest 2% begin near 11. Many of the other results were omitted from the sample, so the highest values are more common in it than they were.

B1: PhoQ; a variant is named by its letters at X, in order, P23837 (parent)
chain: MKKLLRLFFPLSLRVRFLLATAAVVLVLSLAYGMVALIGYSVSFDKTTFRLLRGESNLFYTLAKWENNKLHVELPENIDKQSPTMTLIYDENGQLLWAQRDVPWLMKMIQPDWLKSNGFHEIEADVNDTSLLLSGDHSIQQQLQEVREDDDDAEMTHSVAVNVYPATSRMPKLTIVVVDTIPVELKSSYMVWSWFIYVLSANLLLVIPLLWVAAWWSLRPIEALAKEVRELEEHNRELLNPATTRELTSLVRNLNRLLKSERERYDKYRTTLTDLTHSLKTPLXXLQXXLRSLRSEKMSVSDAEPVMLEQISRISQQIGYYLHRASMRGGTLLSRELHPVAPLLDNLTSALNKVYQRKGVNISLDISPEISFVGEQNDFVEVMGNVLDNACKYCLEFVEISARQTDEHLYIVVEDDGPGIPLSKREVIFDRGQRVDTLRPGQGVGLAVAREITEQYEGKIVAGESMLGGARMEVIFGRQHSAPKDE

Variants of: B1
Assay: enrichment ratio after two sorts for PhoP signalling (ratio (wild type AVST 3.29)); higher = more functional
Conditions: with PhoP (E. coli)

Row | Variant | enrichment ratio
1 | EFTF | ≤ 0.25
2 | GVQP | ≤ 0.25
3 | PEHG | ≤ 0.25
4 | WTQP | ≤ 0.25
5 | TWFQ | ≤ 0.25
6 | QNLY | ≤ 0.25
7 | KERI | ≤ 0.25
8 | KAIG | ≤ 0.25
9 | RCHM | ≤ 0.25
10 | ANHN | ≤ 0.25
11 | ANIS | 4.66
12 | ANIV | 13.7
13 | HKAP | ≤ 0.25
14 | SKLA | 8.7
15 | SKLF | 11
16 | SKLM | 16.3
17 | SKVM | 19.7
18 | SKVA | 1.14
19 | NDKA | ≤ 0.25
20 | ITMN | ≤ 0.25
21 | VVYG | ≤ 0.25
22 | VHNY | ≤ 0.25
23 | HMES | ≤ 0.25
24 | YWTM | ≤ 0.25

Row | Variant | enrichment ratio
25 | TVTM | 16.6
26 | TGTM | 15
27 | SPNM | ≤ 0.25
28 | GGTM | 1.63
29 | TVNM | 13.5
30 | AGTS | 7.67
31 | KSTM | ≤ 0.25
32 | AGTM | 16.2
33 | FVNM | ≤ 0.25
34 | RGTM | ≤ 0.25
35 | SPTM | ≤ 0.25
36 | DANA | ≤ 0.25
37 | MGIR | ≤ 0.25
38 | PYLL | ≤ 0.25
39 | VWQC | ≤ 0.25
40 | KPYK | ≤ 0.25
41 | NMSK | ≤ 0.25
42 | GWYP | ≤ 0.25
43 | NKWL | ≤ 0.25
44 | YWTA | ≤ 0.25
45 | TAAY | 15.7
46 | TAGY | 34.1
47 | TAPY | ≤ 0.25
48 | KAGY | ≤ 0.25

Row | Variant | enrichment ratio
49 | TAYI | 10.2
50 | NAGY | ≤ 0.25
51 | NVMG | ≤ 0.25
52 | SYKQ | ≤ 0.25
53 | DDMM | ≤ 0.25
54 | FLYG | ≤ 0.25
55 | YCDY | ≤ 0.25
56 | PSFY | ≤ 0.25
57 | WEWY | ≤ 0.25
58 | VFIN | ≤ 0.25
59 | YVGY | ≤ 0.25
60 | HIQN | ≤ 0.25
61 | MNIE | ≤ 0.25
62 | MNWG | 15.6
63 | TNWE | ≤ 0.25
64 | MNWI | 6.11
65 | MNQN | ≤ 0.25
66 | MNVG | ≤ 0.25
67 | MNWN | 15.4
68 | MNHG | ≤ 0.25
69 | MNWE | 17.9
70 | TSGQ | 7.96
71 | PQQF | ≤ 0.25
72 | WRDC | ≤ 0.25

Row | Variant | enrichment ratio
73 | YEWI | ≤ 0.25
74 | KALM | ≤ 0.25
75 | HPLM | ≤ 0.25
76 | TALM | 15.3
77 | HYLM | ≤ 0.25
78 | YIGM | 0.38
79 | WALM | 6.02
80 | YELA | ≤ 0.25
81 | QPLM | ≤ 0.25
82 | YELS | 14.9
83 | YILM | 12.1
84 | HALM | 14.3
85 | SGGE | ≤ 0.25
86 | MSWN | 8.63
87 | TQHK | ≤ 0.25
88 | KKLF | ≤ 0.25
89 | HYYY | ≤ 0.25
90 | VMNW | ≤ 0.25
91 | NFPM | ≤ 0.25
92 | MDYM | ≤ 0.25
93 | TGWM | 0.965
94 | FLTQ | ≤ 0.25
95 | HCKA | ≤ 0.25
96 | FSYE | ≤ 0.25

Row | Variant | enrichment ratio
97 | NALM | 5.51
98 | VILM | 1.31
99 | AALM | 14.8
100 | AKLM | 12.4
101 | PKLM | ≤ 0.25
102 | VALM | 16.8
103 | WKLM | ≤ 0.25
104 | YALM | 12.7
105 | VLLM | 0.26
106 | YWLM | ≤ 0.25
107 | RGGT | ≤ 0.25
108 | TCHA | ≤ 0.25
109 | ESLN | ≤ 0.25
110 | AYSD | ≤ 0.25
111 | WYCA | ≤ 0.25
112 | QFWH | ≤ 0.25
113 | FYES | ≤ 0.25
114 | YMRA | ≤ 0.25
115 | QDSF | ≤ 0.25
116 | SHGM | ≤ 0.25
117 | AYLM | ≤ 0.25
118 | ANLM | 13.3
119 | SHLM | 19.3
120 | AHLM | 12.1

Row | Variant | enrichment ratio
121 | WNLM | ≤ 0.25
122 | AILM | 5.76
123 | YELM | 13.8
124 | SHLA | 3.56
125 | FTLM | 8.49
126 | YELF | 0.264
127 | YHLM | 0.877
128 | ATSH | 10.6
129 | RYPH | ≤ 0.25
130 | VVLY | ≤ 0.25
131 | VSDV | ≤ 0.25
132 | FWLQ | ≤ 0.25
133 | ISFK | ≤ 0.25
134 | HFQN | ≤ 0.25
135 | SRTQ | ≤ 0.25
136 | APLM | ≤ 0.25
137 | KKLM | ≤ 0.25
138 | VHLM | ≤ 0.25
139 | FDLM | ≤ 0.25
140 | ADLM | 12.7
141 | NHLM | ≤ 0.25
142 | HKLM | ≤ 0.25
143 | THLM | 12.3
144 | IQLM | 3.4

Row | Variant | enrichment ratio
145 | TKLM | 21.3
146 | AQLM | 19.4
147 | FHFT | ≤ 0.25
148 | HCCR | ≤ 0.25
149 | PGAV | ≤ 0.25
150 | DVEF | ≤ 0.25
151 | FMQW | ≤ 0.25
152 | QFLI | ≤ 0.25
153 | NSRM | ≤ 0.25
154 | RLVV | ≤ 0.25
155 | TVNN | 12.7
156 | KCNN | ≤ 0.25
157 | ITNN | ≤ 0.25
158 | TNEN | ≤ 0.25
159 | SPNN | ≤ 0.25
160 | TWNN | 0.76
161 | YTNN | ≤ 0.25
162 | TNNN | 14.7
163 | TTNN | 17.8
164 | TNMN | ≤ 0.25
165 | PVNN | ≤ 0.25
166 | TNQN | 16.8
167 | MDAD | ≤ 0.25
168 | QRKY | ≤ 0.25

Row | Variant | enrichment ratio
169 | NDMN | ≤ 0.25
170 | EKIL | ≤ 0.25
171 | PHCG | ≤ 0.25
172 | SNES | ≤ 0.25
173 | IPVP | ≤ 0.25
174 | TNKH | ≤ 0.25
175 | MNQH | ≤ 0.25
176 | TNQH | 15
177 | LTNN | ≤ 0.25
178 | FDNN | ≤ 0.25
179 | TDNN | 33.6
180 | ISMG | 1.17
181 | WDMF | ≤ 0.25
182 | KSIQ | ≤ 0.25
183 | WNCS | ≤ 0.25
184 | TCIC | ≤ 0.25
185 | TCTI | 17.1
186 | TCNK | ≤ 0.25
187 | KCTI | ≤ 0.25
188 | TCTH | 3.96
189 | TCTS | 17.5
190 | TCTA | 11.4
191 | TCTC | 11.4
192 | TCTE | ≤ 0.25

Row | Variant | enrichment ratio
193 | KCTA | ≤ 0.25
194 | TCTK | 5.27
195 | TCDW | ≤ 0.25
196 | WMFM | ≤ 0.25
197 | HQPT | ≤ 0.25
198 | PYKQ | ≤ 0.25
199 | WRPH | ≤ 0.25
200 | LLYS | ≤ 0.25
201 | VMRN | ≤ 0.25
202 | AANR | ≤ 0.25
203 | IGAM | ≤ 0.25
204 | SVEG | ≤ 0.25
205 | NHNM | ≤ 0.25
206 | VWYA | ≤ 0.25
207 | SFCD | ≤ 0.25
208 | SSCV | 18.4
209 | SLCV | 7.13
210 | SSCI | 24.5
211 | TSCG | 7.32
212 | SSQP | ≤ 0.25
213 | SSCQ | 13.4
214 | SSCG | 12.6
215 | KSCG | 1.82
216 | SSCS | 9.51

Row | Variant | enrichment ratio
217 | SSCE | 3.26
218 | FSCQ | 7.11
219 | SPCV | ≤ 0.25
220 | AHKE | ≤ 0.25
221 | PMIW | ≤ 0.25
222 | RAKS | ≤ 0.25
223 | VANQ | ≤ 0.25
224 | IINC | ≤ 0.25
225 | VHNE | ≤ 0.25
226 | SDFS | ≤ 0.25
227 | PMPC | ≤ 0.25
228 | KFDS | ≤ 0.25
229 | YAQF | ≤ 0.25
230 | EIRD | ≤ 0.25
231 | SSWL | 10.6
232 | SSCL | 18.7
233 | SSNL | 3.91
234 | WSRR | ≤ 0.25
235 | ELIY | ≤ 0.25
236 | KGHE | ≤ 0.25
237 | VIMF | ≤ 0.25
238 | TTHH | 11.8
239 | CSTS | ≤ 0.25
240 | TTTS | 14.1

Row | Variant | enrichment ratio
241 | TTTC | 5.52
242 | TCHH | 26.2
243 | YTTS | ≤ 0.25
244 | KCHH | ≤ 0.25
245 | FCHH | ≤ 0.25
246 | YTHH | ≤ 0.25
247 | LTTS | ≤ 0.25
248 | KSHH | ≤ 0.25
249 | CTTS | 16.8
250 | SRLA | ≤ 0.25
251 | NNFT | ≤ 0.25
252 | PAYF | ≤ 0.25
253 | PHQG | ≤ 0.25
254 | LARQ | ≤ 0.25
255 | VYWL | ≤ 0.25
256 | HTSP | ≤ 0.25
257 | QDNG | ≤ 0.25
258 | PCTP | ≤ 0.25
259 | KNRD | ≤ 0.25
260 | PYIP | ≤ 0.25
261 | SDAL | ≤ 0.25
262 | TCES | ≤ 0.25
263 | VDIK | ≤ 0.25
264 | KVYK | ≤ 0.25

Row | Variant | enrichment ratio
265 | HCSM | ≤ 0.25
266 | CLFG | ≤ 0.25
267 | NIPT | ≤ 0.25
268 | YTNH | ≤ 0.25
269 | TTNH | 12.2
270 | TTTK | 16.7
271 | TTTH | 20.3
272 | KSTK | ≤ 0.25
273 | TTKH | ≤ 0.25
274 | YTTK | ≤ 0.25
275 | LTNH | ≤ 0.25
276 | YTTH | ≤ 0.25
277 | ENFF | ≤ 0.25
278 | VSFD | 0.544
279 | LAEF | ≤ 0.25
280 | YEFI | ≤ 0.25
281 | TRCW | ≤ 0.25
282 | YFRG | ≤ 0.25
283 | GFVM | ≤ 0.25
284 | RLME | ≤ 0.25
285 | QHMY | ≤ 0.25
286 | LECM | 17.2
287 | FNCM | 5.18
288 | LECK | 1.26

Row | Variant | enrichment ratio
289 | MACM | ≤ 0.25
290 | DMCM | ≤ 0.25
291 | NECM | 28.2
292 | TECM | 31.3
293 | TECK | 4.11
294 | YWCM | ≤ 0.25
295 | MECM | 36.6
296 | FECM | 5
297 | LNCM | ≤ 0.25
298 | QCSI | ≤ 0.25
299 | QACK | ≤ 0.25
300 | GTRW | ≤ 0.25
301 | TLVA | ≤ 0.25
302 | TYNL | 3.68
303 | RPMT | ≤ 0.25
304 | HVPY | ≤ 0.25
305 | WMTR | ≤ 0.25
306 | WIHI | ≤ 0.25
